# An excerpt weighted towards active compounds, which were near 6% of everything screened.
# DRD3 agonist: activates the human D3 dopamine receptor | D3R DiscoveRx beta-arrestin cells, luminescence, 90 min | max activation, % | 410,000 compounds, 0.58% hits; in the data active = max activation above about 30%; note: 0% is about no effect
#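 Agonist mode: compounds and dopamine controls were applied to plated cells for 90 min at 37 degrees C after an overnight attachment at 1500 cells/well. Luminescent read-out followed 30 - 60 minutes at room temperature with DiscoveRx detection reagent.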
# D1 PAM: enhances dopamine response at the human D1 receptor; potentiation, % at 10 µM; P21728; HEK293 TREx D1 cells, calcium flux, dopamine EC20 potentiation; 360,000 compounds, 0.036% hits; AID 504651; in the data active = potentiation above about 30%; note: 0% is about no effect
# Target sequence (P21728 whole entry, looked up): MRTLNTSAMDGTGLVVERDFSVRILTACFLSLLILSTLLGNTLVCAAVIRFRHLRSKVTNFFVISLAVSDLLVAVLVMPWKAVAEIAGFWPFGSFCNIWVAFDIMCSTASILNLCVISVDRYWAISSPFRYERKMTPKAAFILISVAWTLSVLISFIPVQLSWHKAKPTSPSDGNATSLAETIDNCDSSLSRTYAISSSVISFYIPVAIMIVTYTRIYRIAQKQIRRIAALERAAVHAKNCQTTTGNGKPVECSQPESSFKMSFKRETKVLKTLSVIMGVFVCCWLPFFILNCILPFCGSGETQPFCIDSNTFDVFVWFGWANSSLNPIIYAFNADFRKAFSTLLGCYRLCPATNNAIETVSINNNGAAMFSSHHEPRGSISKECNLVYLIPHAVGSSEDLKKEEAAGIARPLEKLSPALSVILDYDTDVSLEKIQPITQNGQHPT
# D3 antag: D3 dopamine receptor (human) antagonism; D3R cells, DiscoveRx beta-arrestin luminescence, antagonist mode; active compounds read low; max response, negative = inhibition, %; 360,000 compounds, 2.5% hits; P35462; AID 652054; in the data active = max response below about -50%; inconclusive = no clear call, values can overlap the other calls; note: % is set by controls: 0 for no effect and ±100 for the full control effect
#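 Cells expressing the human receptor were seeded at 1500 cells/well, incubated overnight at 37 degrees C in 5% CO2, then exposed to library compounds with dopamine controls for 90 minutes at 37 degrees C before luminescent detection.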
# D1 agonist: agonists of human D1 dopamine receptor. HEK293 T-REx D1 cells, calcium flux, agonist mode. activation, % at 2 µM. P21728. 360,000 compounds, 1% hits; in the data active = activation above about 30%; note: 0% is about no effect
#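 Tetracycline-induced HEK293 TREx D1 cells, force-coupled to calcium signalling, were dye-loaded with a no-wash calcium kit. Compound was pin-added after a 10 s baseline. Fluorescence was read kinetically at 1 cycle/s for 180 s, with calcium rises flagged as agonism.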
# D1 antag: human D1 dopamine receptor antagonism | HEK293 TREx D1 cells, calcium flux, dopamine EC80; active compounds read low | activity change, negative = inhibition, % at 10 µM | P21728 | AID 504652 | 360,000 compounds, 3.2% hits; in the data active = activity change below about -30%; note: % is set by controls: 0 for no effect and ±100 for the full control effect
#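 Cells carrying a force-coupled, tetracycline-inducible human D1 receptor report calcium flux. Each well gets a 10 s baseline, compound with 180 s monitoring, then an EC80 dopamine stimulus with a second 180 s kinetic read.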
# Numbers without * were called inactive; ? = inconclusive; . = no result given; ! = repeats disagree.
SMILES,DRD3 agonist,D1 PAM,D3 antag,D1 agonist,D1 antag
CC(=O)N1/C(=C/c2ccc(N(C)C)cc2)C(=O)c2ccccc21,-12,-3,-51*,4,-8
CCCC(c1nnnn1Cc1cccs1)N1CCN(C2CCCC2)CC1 (centres undefined),-1,-6,-20,1,3
CCn1ncc(C2=NOC(C(=O)Nc3cccc(C(C)=O)c3)C2)c1C (centres undefined),5,-3,11,12,-32*
CCOc1ccccc1NC(=O)CCSc1nc2n[nH]c(C)c2c(=N)n1-c1ccccc1Cl,30*,1,26,1,9
CCOc1ccc(NC(=O)NC2CCCc3ccccc32)cc1 (centres undefined),-1,-5,2,8,-16
COc1cc2c(cc1OC)C(c1ccc(F)cc1)N(c1ccccc1)C(=O)C2 (centres undefined),4,0,.,-2,-1
C/C=C(\C)C(=O)Nc1cccc(C2=NOC3(C2)C[C@H](C(N)=O)N(C(=O)c2cc([N+](=O)[O-])cc([N+](=O)[O-])c2)C3)c1 (some centres undefined),14,-4,-20,5,-64*
COc1ccc(-c2nc3cc(C(C)C)ccc3o2)cc1NC(=O)COc1ccc(C)cc1C,0,1,.,1,12
Clc1cccc(CN2CCc3c([nH]c4ccccc34)C2)c1,-21,-7,-59*,3,3
Cc1ccc(N2CCN(S(=O)(=O)N3CCOCC3)CC2)cc1C,-6,2,-16,1,-31*
CC(=O)NN1C(=O)/C(=C\c2ccc(Br)o2)SC1=S,-4,-1,-59*,0,4
Cc1nn(C)c2c1c(C(F)(F)F)cc(=O)n2C(C)C(=O)NCCc1ccccc1 (centres undefined),-9,-4,.,-1,18
COc1cc(/C=N/NS(=O)(=O)c2ccc3ccccc3c2)ccc1OCc1ccc(C(=O)O)cc1,8,-16,0,2,-30*
COC(=O)CSc1ccsc1C(=O)O,5,-3,8,3,2
CCCCC(=O)Nc1nnc(S(=O)(=O)N(C)Cc2ccc(Cl)cc2)s1,5,-1,.,1,6
CCc1cccc(CC)c1NC(=O)CCS(=O)(=O)c1ccc2c(c1)CCN2C(C)=O,-4,-2,.,-1,-2
O=C(Oc1ccccc1F)c1nc(SCc2ccccc2F)ncc1Cl,-19,2,.,-2,-5
Cc1c(C(=O)NCCSCc2c(Cl)cccc2Cl)cccc1[N+](=O)[O-],1,-6,36,44*,-32*
CCc1ccc(OCC(=O)Nc2cc(-c3nc4cc(C)ccc4o3)ccc2C)cc1,6,-1,.,-1,-5
CC(=O)[C@@H]1[C@@H]2C(=O)N(C3CCCCC3)C(=O)[C@@H]2C2c3ccccc3C=CN21 (some centres undefined),.,-6,.,5,0
O=C(NCCS(=O)(=O)N1CCN(c2ccccc2)CC1)C(c1ccccc1)c1ccccc1,-8,3,.,1,-22
COc1ccc(OC)c(CN2CCCC(C(=O)c3ccccc3SC)C2)c1 (centres undefined),-9,-4,?,9,-13
CCC(CC)C(=O)N(C)c1c(C)nc2c(OCc3cccc(Cl)c3)cccn12,-3,.,-62*,.,.
CCn1c(CC2C(=O)N(C)c3ccccc32)nc2ccccc2c1=O (centres undefined),5,0,.,0,-6
N#CCCN(C(=O)COC(=O)c1ccc(CNS(=O)(=O)c2ccc(F)c(Cl)c2)cc1)c1ccc(F)cc1,3,1,1,7,-33*
SMILES,DRD3 agonist,D1 PAM,D3 antag,D1 agonist,D1 antag
CCOC(=O)c1c(/N=C/c2cc(C)ccc2O)sc2c1CCN(C)C2,-35,-5,-54*,2,-12
Cc1ccc(C)c(NC(=O)C2CCCN(c3nc4ccccc4s3)C2)c1 (centres undefined),4,3,.,0,4
COc1ccc(OC)c(CCNC(=O)c2c(C)oc3ncn(C)c(=O)c23)c1,3,-7,.,1,-31*
COc1cc(/C=N/n2c(-c3cc(C)[nH]n3)n[nH]c2=S)ccc1O,10,-3,?,1,6
CS(=O)(=O)N(CC(=O)NCc1ccccc1)C1CCCCC1,4,-14,10,-1,-61*
CCOC(=O)C(C)On1c(-c2ccccc2)nc2ccc([N+](=O)[O-])cc21 (centres undefined),-5,-4,-2,1,-26
Cc1ccc(F)c(S(=O)(=O)NC(=O)C2(C)CCN2C(=O)c2cccc3ccccc23)c1 (centres undefined),72*,.,4,.,.
CCc1ccc(C2c3[nH]c4ccccc4c3CCN2C(=O)CN2CCN(CC)CC2)cc1 (centres undefined),-14,4,-55*,28,12
COc1ccccc1N1CCN(C(=O)c2c(C)oc3ncn(C)c(=O)c23)CC1,-1,-6,.,1,-35*
Cc1onc(-c2c(F)cccc2Cl)c1C(=O)O/N=C(\N)c1ccc([N+](=O)[O-])o1,33*,-1,8,0,0
Cc1c(NC(=O)/C(C#N)=C/c2ccc(-c3cccc(Cl)c3)o2)c(=O)n(-c2ccccc2)n1C,-5,-10,-12,0,-38*
COc1ccccc1C1C(C(=O)Nc2ccccc2)=C(C)Nc2nc(-c3ccccc3)nn21 (centres undefined),-12,-1,.,-2,-7
CCC(=O)Nc1nnc(S(=O)(=O)N(C)Cc2ccccc2)s1,-9,1,.,3,7
Cc1ccccc1CSc1nc2cccnc2n1Cc1ccc(C(=O)NCCc2cccs2)cc1,-16,4,.,2,-6
O=C(NC1CCCCCC1)C(=O)NC1CCCC1,-2,-1,-18,5,-33*
COc1ccc(-c2nc(-c3ccc(O)cc3O)cs2)cc1OC,39*,0,47,6,-1
CCOc1ccc(/C=N/NC(=O)c2ccccc2Cl)cc1CN1CC2CC(C1)c1cccc(=O)n1C2 (centres undefined),-94,-1,-85*,-2,.
CCOC(=O)CNC(c1ccccc1)c1cc(Br)ccc1NC(=O)c1ccc(Cl)cc1 (centres undefined),-7,-1,.,-2,-17
O=C(COC(=O)C1CCN(c2ccc(C(F)(F)F)cn2)CC1)Nc1ccc(Cl)cc1,2,-13,15,11,-22
CN(CCOC(=O)c1cccc(F)c1)Cc1ccccc1,-6,-4,-88*,2,-2
Cc1nnc(SCC(=O)NCc2ccc(N(C)C)cc2)c2nn(-c3ccccc3)c(C)c12,-14,0,.,3,0
CC(C)N(Cc1ccccc1)C(=S)NC1CCCCC1,2,-15,-1,5,-31*
CCc1ccccc1NC(=S)NC1CC2CCC(C1)N2Cc1ccco1 (centres undefined),-27,4,-53*,5,1
CC(C)CCn1c(=O)c2sccc2n2c(CCCC(=O)NC(C)c3ccccc3)nnc12 (centres undefined),1,1,.,1,-1
O=C(O)c1ccc(-n2cc(C(=O)c3ccccc3O)cn2)cc1,-1,-1,-13,5,-3
C/C=C\C=C/C(=O)Nc1cccc(C2=NOC3(C2)C[C@H](C(N)=O)N(C(=O)CC)C3)c1 (some centres undefined),31*,0,-5,6,-13
O=C(CN1CCC(C(=O)c2ccc(F)cc2)CC1)Nc1ccccc1,-28,-11,-81*,7,-56*

# Compound activity deposited in PubChem BioAssay by National Center for Advancing Translational Sciences (NCATS).
